# Source: PubChem BioAssay (NCATS)
# “And” between values parts separate entries of the source, which are not always exact repeats. Equal values may be shown once. Inconclusive results are not listed. A call without a number means that no potency is given here. More than one record can exist for a structure, and the calls need not agree. The source made the active and inactive calls. Unless noted, the call rests on the fitted dose curve; in most records, active means well fitted curve in the direction sought with a large enough effect; inconclusive means small, poorly fitted or top-dose-only effect, or another doubt; inactive means no such curve, though single readings can be large; an effect the other way counts as inactive or inconclusive.
# Key:
# [1] = High-throughput drug toxicity screening in the BPDCN cell line Gen2.2 (AID 1224824; call rule not given here;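 further: cells exposed to compounds for 48 h before reading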); conditions: Gen2.2 BPDCN cells; at 45.8 µM (top of the series)
# How it was run: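 Gen2.2, 500 cells/well, phenol red-free RPMI/10% FBS/Pen-Strep; 48 h cpd, 37 °C/5% CO2; CTG lum, 15 min RT. Norm: DMSO = 100%, bortezomib 9.2 uM final = 0%.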
# [2] = High-throughput drug toxicity screening in the BPDCN cell line Cal-1 (AID 1224825; call rule not given here); conditions: Cal-1 BPDCN cell viability, qHTS; at 45.8 µM (top of the series)
# How it was run: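 Cal-1 cells, 500 per well in phenol-red-free RPMI with 10% FBS, exposed to compounds for 48 hours at 37C, 5% CO2. Viability read by CellTiter-Glo luminescence; percent activity normalized to DMSO (100%) and 9.2 uM bortezomib final (0%).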
# [3] = qHTS assay for measurement of the activity of small molecule inhibitors on Zika virus induced Caspase-3 activity in human iPSC derived neural progenitor cells (hNPCs) (AID 1224857); further: nearly all actives have a fitted effect of over 65% in size
# How it was run: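 In medium with heparin 2 ug/ml and cyclopamine 2 uM, hNPCs (350 cells/well) received compound for one hour and then Zika virus at 2 FFU/cell; caspase activity was measured by Caspase-Glo 3/7 luminescence 6 h post-infection.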
# [4] = qHTS assay for measurement of the activity of small molecule inhibitors on Zika virus induced Caspase-3 activity in human astrocytoma cells (AID 1224859)
# How it was run: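 A cell-based luminescent caspase-3/7 assay used SNB-19 cells infected with ZIKV (2 FFU/cell) for 6 h following 1 h compound pretreatment.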
# [5] = qHTS Screen of the MIPE 4.0 Collection Against Ewings Sarcoma (EW8) (AID 1259255); further: nearly all actives have a fitted effect of over 35% in size; further: potency means the concentration at half of the fitted maximal effect
# How it was run: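 Log-phase cells in RPMI with 5% FBS attached for 4 h, then received compounds as a titration for 48 h at 37C, 5% CO2. Viability was read by CellTiter-Glo luminescence and normalized to DMSO and no-cell wells.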
# [6] = qHTS assay to identify small molecule inhibitors of chordoma cells - UCH-1 (AID 1259355); further: nearly all actives have a fitted effect of over 55% in size; further: potency means the concentration at half of the fitted maximal effect
# How it was run: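 Cells (800/well) were seeded and left overnight at 37 C, 5% CO2, then treated with drugs at 15 concentrations plus a combination mix of auranofin, camptothecin, doxorubicin, rubitecan and topotecan. Viability after 48hr was read by CellTiter-Glo luminescence.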
# [7] = qHTS assay to identify small molecule inhibitors of chordoma cells - UCH-2 (AID 1259356); further: potency means the concentration at half of the fitted maximal effect
# [8] = P-glycoprotein substrates identified in KB-8-5-11 adenocarcinoma cell line, qHTS therapeutic library screen (AID 1346987); further: nearly all actives have a fitted effect of over 65% in size; further: potency means the concentration at half of the fitted maximal effect
# How it was run: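 KB-8-5-11: colchicine-selected sub-line of KB-3-1 over-expressing P-gp; assay medium lacked colchicine. 72 h drug exposure at 37 degree C, CellTiter-Glo.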
# [9] = molecular target: Atrial natriuretic peptide receptor 1 (Homo sapiens) (UniProt P16066); assay: Natriuretic polypeptide receptor (hNpr1) antagonism - Pilot screen (AID 1347049; calls by dose curve;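 further: agonist-evoked cGMP luminescence read 20 min after hNppA addition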; further: potency means the concentration at half of the fitted maximal effect)
# How it was run: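 HEK293 cells expressing hNpr1 and GloSensor cGMP luciferase, 1500/well, loaded with 2% GloSensor reagent 2 h, compound 30 min at room temperature; luminescence read before and 20 min after 0.1 nM hNppA stimulation.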
# [10] = NS1 protein of Zika virus - qHTS assay to identify small molecule inhibitors in human HEK 293 cells (AID 1347053); further: nearly all actives have a fitted effect of over 55% in size; further: potency means the concentration at half of the fitted maximal effect
# How it was run: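 Following 20 h seeding, HEK 293 cells took compound, then 1 h later ZIKV MR766 (MOI = 0.5). Incubation ran 24 h at 37 C before TR-FRET detection of NS1; a drop in signal indicates inhibition.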
# [11] = Immunotoxin (HA22) sensitization/mitigation study. Vehicle arm (PBS) (AID 1159510; call rule not given here; further: potency means the concentration at half of the fitted maximal effect)
# [12] = Immunotoxin (SS1P) sensitization/mitigation study. Vehicle arm (DMEM) (AID 1159513; call rule not given here; further: potency means the concentration at half of the fitted maximal effect)
# [13] = Identifying Small Molecule Inhibitors of Pancreatic Cancer Stem Cells (SN12C, Spheroid) (AID 1259360); conditions: Potency: SN12C spheroid viability; further: potency means the concentration at half of the fitted maximal effect
# How it was run: (§1)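 Pre-formed 14-day tumor spheroids or adherent cells dosed and incubated 48 h, 37C, 5% CO2. Viability assessed by CellTiter-Glo.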
# [14] = Identifying Small Molecule Inhibitors of Pancreatic Cancer Stem Cells (A278, Adherent) (AID 1259361); further: nearly all actives have a fitted effect of over 35% in size
# How it was run: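 Spheroids grown 14 days in stem cell media on hydrogel-coated nonadherent plates; 2D lines seeded directly. Compounds added after 4 h attachment, 48 h at 37C, 5% CO2; CellTiter-Glo luminescence normalized to DMSO (no inhibition) and no-cell wells (full inhibition).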
# [15] = Identifying Small Molecule Inhibitors of Pancreatic Cancer Stem Cells (Panc1, Spheroid) (AID 1259359);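 further: compound exposure lasted 48 h before reading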
# How it was run: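 Spheroids grown 14 days in stem cell media on nonadherent hydrogel before screening; cells attached 4 h, then compound exposure 48 h at 37C, 5% CO2. CellTiter-Glo luminescence normalized to DMSO (no inhibition) and no-cell wells (full inhibition).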
# [16] = P-glycoprotein substrates identified in KB-3-1 adenocarcinoma cell line, qHTS therapeutic library screen (AID 1346986); further: nearly all actives have a fitted effect of over 60% in size
# How it was run: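 Compounds were tested in dose-response against KB-3-1 and KB-8-5-11 cells at 37 degree C for 72 h, and viability was measured by luminescence. AC50 values came from curve fitting with class-based activity calls.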
# [17] = Identifying Small Molecule Inhibitors of Pancreatic Cancer Stem Cells (A2780, Spheroid) (AID 1259357); conditions: Potency: A2780 spheroid viability;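 further: spheroids pre-formed over 14 days in stem cell medium on hydrogel; compound exposure lasted 48 h before the ATP luminescence read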
# How it was run: as §1
# [18] = Identifying Small Molecule Inhibitors of Pancreatic Cancer Stem Cells (Panc1, Adherent) (AID 1259362); conditions: Potency: viability; further: potency means the concentration at half of the fitted maximal effect;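 on viability, % of control: compound exposure lasted 48 h before the viability read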
# How it was run: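 Luminescent ATP readout (CellTiter-Glo) quantifies surviving cells after a 48 h drug incubation. Normalization uses DMSO wells as no inhibition and media-only wells as full inhibition; bortezomib served as positive control.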
# [19] = molecular target: Atrial natriuretic peptide receptor 2 (Homo sapiens) (UniProt P20594); assay: Natriuretic polypeptide receptor (hNpr2) antagonism - Pilot subtype selectivity assay (AID 1347050; calls by dose curve; further: potency means the concentration at half of the fitted maximal effect)
# How it was run: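 HEK293 cells expressing hNpr2 and a GloSensor cGMP luciferase sensor, 1500/well, preloaded 2 h with 2% GloSensor reagent, compound 30 min, then 1 nM hNppC for 20 min. Antagonism from luminescence after versus baseline pre-read; LOPAC in 1:5 titrations.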
# [20] = Natriuretic polypeptide receptor (hNpr1) antagonism - Pilot counterscreen GloSensor control cell line (AID 1347045; calls by dose curve; further: potency means the concentration at half of the fitted maximal effect)
# How it was run: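 HEK293 cells carrying the GloSensor cGMP sensor (GIP/pGS-40F) were loaded with 2% GloSensor reagent for 2 h, exposed to compounds for 30 min, and then stimulated with 50 uM sodium nitroprusside for 20 min at room temperature.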
# Atrial natriuretic peptide receptor 2 (Homo sapiens), sequence (P20594 whole entry, looked up): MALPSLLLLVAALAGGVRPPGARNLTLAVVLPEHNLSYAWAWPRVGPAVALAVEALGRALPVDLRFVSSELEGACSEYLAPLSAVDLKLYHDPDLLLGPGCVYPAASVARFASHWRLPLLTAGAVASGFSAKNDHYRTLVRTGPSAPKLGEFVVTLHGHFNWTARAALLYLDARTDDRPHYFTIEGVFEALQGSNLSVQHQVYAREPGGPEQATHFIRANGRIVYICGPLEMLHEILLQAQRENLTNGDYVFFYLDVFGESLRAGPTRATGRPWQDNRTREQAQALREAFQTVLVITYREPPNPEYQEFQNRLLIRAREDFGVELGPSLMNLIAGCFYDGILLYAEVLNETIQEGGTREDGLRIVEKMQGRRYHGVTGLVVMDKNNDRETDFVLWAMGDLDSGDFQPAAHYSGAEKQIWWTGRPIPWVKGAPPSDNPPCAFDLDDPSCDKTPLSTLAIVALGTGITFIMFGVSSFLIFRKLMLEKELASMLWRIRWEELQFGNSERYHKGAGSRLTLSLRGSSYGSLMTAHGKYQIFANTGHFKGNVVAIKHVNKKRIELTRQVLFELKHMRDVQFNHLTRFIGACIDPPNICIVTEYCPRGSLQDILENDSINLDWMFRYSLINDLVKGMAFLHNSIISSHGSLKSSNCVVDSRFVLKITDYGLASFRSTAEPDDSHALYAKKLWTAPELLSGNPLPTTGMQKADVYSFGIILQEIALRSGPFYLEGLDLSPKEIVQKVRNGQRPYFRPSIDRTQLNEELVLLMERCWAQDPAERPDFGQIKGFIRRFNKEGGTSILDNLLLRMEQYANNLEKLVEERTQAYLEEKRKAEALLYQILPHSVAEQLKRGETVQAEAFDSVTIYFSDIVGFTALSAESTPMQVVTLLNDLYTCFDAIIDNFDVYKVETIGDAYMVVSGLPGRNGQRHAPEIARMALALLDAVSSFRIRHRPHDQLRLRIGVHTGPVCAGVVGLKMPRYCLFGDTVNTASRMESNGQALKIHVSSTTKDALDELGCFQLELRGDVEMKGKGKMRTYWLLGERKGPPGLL
# Atrial natriuretic peptide receptor 1 (Homo sapiens), sequence (P16066 whole entry, looked up): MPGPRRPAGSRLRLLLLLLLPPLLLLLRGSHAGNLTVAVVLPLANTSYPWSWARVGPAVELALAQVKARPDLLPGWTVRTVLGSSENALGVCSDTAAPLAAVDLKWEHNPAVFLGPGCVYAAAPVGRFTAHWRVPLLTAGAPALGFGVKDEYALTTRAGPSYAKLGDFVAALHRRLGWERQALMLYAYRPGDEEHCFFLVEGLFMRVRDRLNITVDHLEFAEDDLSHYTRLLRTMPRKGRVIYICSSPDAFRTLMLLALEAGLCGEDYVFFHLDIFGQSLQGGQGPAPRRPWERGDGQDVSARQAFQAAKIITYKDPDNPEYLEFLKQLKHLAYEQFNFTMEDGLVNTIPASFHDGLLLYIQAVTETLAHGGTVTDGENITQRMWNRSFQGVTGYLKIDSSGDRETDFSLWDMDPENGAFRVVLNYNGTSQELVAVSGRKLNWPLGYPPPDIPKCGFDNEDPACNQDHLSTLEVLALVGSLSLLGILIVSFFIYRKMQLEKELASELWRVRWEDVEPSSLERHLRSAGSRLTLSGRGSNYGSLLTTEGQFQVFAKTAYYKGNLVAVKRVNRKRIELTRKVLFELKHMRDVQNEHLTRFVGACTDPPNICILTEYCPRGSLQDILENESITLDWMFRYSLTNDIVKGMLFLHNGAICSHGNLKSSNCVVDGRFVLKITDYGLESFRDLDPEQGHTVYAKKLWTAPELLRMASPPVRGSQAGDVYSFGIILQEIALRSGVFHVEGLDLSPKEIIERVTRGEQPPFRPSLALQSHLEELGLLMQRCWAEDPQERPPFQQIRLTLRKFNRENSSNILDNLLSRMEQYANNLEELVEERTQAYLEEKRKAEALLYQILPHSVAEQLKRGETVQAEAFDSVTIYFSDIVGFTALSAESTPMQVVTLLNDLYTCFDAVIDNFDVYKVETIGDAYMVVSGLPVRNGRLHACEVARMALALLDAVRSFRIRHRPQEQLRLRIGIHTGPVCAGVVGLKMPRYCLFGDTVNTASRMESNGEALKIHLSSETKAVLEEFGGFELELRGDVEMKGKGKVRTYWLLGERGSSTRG
smiles,measurement,setting,value
COc1ccc(C(CN(C)C)C2(O)CCCCC2)cc1 (configuration not stated),"cell viability, % of control (lower = more cytotoxic)",[1],171%
same,viability (% of control),[2],107%
same,Potency,[3],inactive
same,outcome,[4],inactive
same,Potency,[5],26.4 µM (active)
same,Potency,[6],inactive
same,Potency,[7],inactive
same,Potency,[8],inactive
same,Potency,[9],inactive
same,Potency,[10],inactive
CC1=C2C[C@@H]3[C@@H](CC=C4C[C@@H](O)CC[C@@]43C)[C@@H]2CC[C@]12O[C@H]1C[C@H](C)CN[C@H]1[C@H]2C,Potency,[11],23.5 µM (active)
same,Potency,[12],20.9 µM (active)
same,"cell viability, % of control (lower = more cytotoxic)",[1],107%
same,viability (% of control),[2],116%
same,Potency,[3],inactive
same,outcome,[4],inactive
same,Potency,[13],inactive
same,IC50 (viability decrease),[14],inactive
same,Potency,[8],inactive
same,Potency,[10],inactive
O=C(O)C(=O)c1cn(Cc2ccccc2)c2ccc(-c3ccc(OC(F)(F)F)cc3)cc12,Potency,[11],23.5 µM (active)
same,"cell viability, % of control (lower = more cytotoxic)",[1],171%
same,viability (% of control),[2],118%
same,Potency,[3],inactive
same,outcome,[4],inactive
same,Potency,[5],inactive
same,outcome,[15],inactive
same,Potency,[13],18.7 µM (active)
same,Potency,[16],inactive
same,Potency,[8],inactive
C[C@]12CCC(=O)C(O)=C1CC[C@@H]1[C@@H]2CC[C@]2(C)C(=O)CC[C@@H]12,Potency,[11],inactive
same,Potency,[12],inactive
same,Potency,[3],inactive
same,outcome,[4],inactive
same,Potency,[17],inactive
same,Potency,[13],inactive
same,Potency,[18],inactive
same,Potency,[8],inactive
same,Potency,[9],inactive
same,Potency,[19],inactive
same,Potency,[10],inactive
COc1ccc(C(=O)c2c(C)n(CCN3CCOCC3)c3ccccc23)cc1,Potency,[11],20.9 µM (active)
same,"cell viability, % of control (lower = more cytotoxic)",[1],100%
same,viability (% of control),[2],101%
same,Potency,[3],inactive
same,outcome,[4],inactive
same,Potency,[5],inactive
same,Potency,[6],inactive
same,Potency,[7],inactive
same,Potency,[17],inactive
same,Potency,[8],inactive and 5.8 µM (active)
same,Potency,[10],inactive
Oc1cn2c(n1)Nc1ccc(Cl)c(Cl)c1C2,Potency,[12],0.0066 µM (active)
CCC(C)(C)C(=O)O[C@H]1C[C@@H](C)C=C2C=C[C@H](C)[C@H](CC[C@@H]3C[C@@H](O)CC(=O)O3)[C@H]21,Potency,[12],7.1 µM (active)
CCCCC/C=C\C/C=C\C/C=C\C/C=C\CCCC(=O)NC1CC1,Potency,[11],inactive
same,Potency,[12],inactive
same,Potency,[13],inactive
CN1CCN(C(=O)O[C@H]2c3nccnc3C(=O)N2c2ccc(Cl)cn2)CC1,"cell viability, % of control (lower = more cytotoxic)",[1],126%
same,viability (% of control),[2],135%
same,Potency,[3],inactive
same,outcome,[4],inactive
same,Potency,[5],inactive
same,Potency,[6],inactive
same,Potency,[7],inactive
same,Potency,[8],inactive
same,Potency,[10],inactive
C[C@@H]1O[C@@H](O[C@H]2C[C@@H](O)[C@]3(CO)[C@H]4[C@H](O)C[C@]5(C)[C@@H](C6=CC(=O)OC6)CC[C@]5(O)[C@@H]4CC[C@]3(O)C2)[C@H](O)[C@H](O)[C@H]1O,"cell viability, % of control (lower = more cytotoxic)",[1],26%
same,viability (% of control),[2],3.79%
same,Potency,[3],inactive
same,outcome,[4],inactive
same,Potency,[5],0.0372 µM (active)
same,Potency,[6],158 nM (active) and 63.1 nM (active)
same,Potency,[7],65.1 nM (active) and 51.7 nM (active)
same,Potency,[20],inactive
same,Potency,[9],inactive
same,Potency,[19],inactive
same,Potency,[10],13.2 nM (active) and inactive
CC(C)CC(N(C)C)C1(c2ccc(Cl)cc2)CCC1 (configuration not stated),"cell viability, % of control (lower = more cytotoxic)",[1],134%
same,viability (% of control),[2],105%
same,Potency,[3],inactive
same,outcome,[4],inactive
same,Potency,[5],18.7 µM (active)
same,Potency,[6],inactive
same,Potency,[7],inactive
same,Potency,[8],inactive
same,Potency,[10],inactive
Cc1cccc(C)c1NC(=O)CN1CCCC1=O,"cell viability, % of control (lower = more cytotoxic)",[1],116%
same,viability (% of control),[2],110%
same,Potency,[3],inactive
same,outcome,[4],inactive
same,Potency,[5],inactive
same,Potency,[8],inactive
same,Potency,[20],inactive
same,Potency,[9],inactive
same,Potency,[19],inactive
same,Potency,[10],inactive
COC[C@H]1OC(=O)c2coc3c2[C@@]1(C)C1=C(C3=O)C2CCC(=O)[C@@]2(C)C[C@H]1OC(C)=O (some centres not stated),Potency,[11],5.9 µM (active)
same,Potency,[12],16.6 µM (active)
same,Potency,[3],inactive
same,outcome,[4],inactive
same,Potency,[13],18.7 µM (active)
same,IC50 (viability decrease),[14],23.5 µM (active)
same,Potency,[18],0.296 µM (active)
same,Potency,[16],inactive
same,Potency,[8],inactive
same,Potency,[20],inactive
same,Potency,[9],inactive
same,Potency,[19],inactive
same,Potency,[10],inactive
NCC1(CC(=O)O)CCCCC1,"cell viability, % of control (lower = more cytotoxic)",[1],114%
same,viability (% of control),[2],104%
same,Potency,[3],inactive
same,outcome,[4],inactive
same,Potency,[6],inactive
same,Potency,[7],inactive
same,Potency,[8],inactive
same,Potency,[20],inactive
same,Potency,[9],inactive
same,Potency,[19],inactive
same,Potency,[10],inactive
CNC(=O)N1N=C(c2ccc(N)cc2)c2cc3c(cc2CC1C)OCO3 (configuration not stated),Potency,[12],5.26 µM (active)
same,"cell viability, % of control (lower = more cytotoxic)",[1],24.2%
same,viability (% of control),[2],9.51%
same,Potency,[3],inactive
same,outcome,[4],inactive
same,Potency,[17],inactive
same,Potency,[13],inactive
same,IC50 (viability decrease),[14],7.43 µM (active)
same,Potency,[10],inactive
CN(C)CCN(C)CCc1ccc(Cl)c(Cl)c1,Potency,[11],18.7 µM (active)
same,Potency,[12],inactive
same,"cell viability, % of control (lower = more cytotoxic)",[1],137%
same,viability (% of control),[2],92.7%
same,Potency,[3],inactive
same,outcome,[4],inactive
same,Potency,[5],inactive
same,Potency,[17],inactive
same,Potency,[13],18.7 µM (active)
same,IC50 (viability decrease),[14],inactive
same,Potency,[8],inactive
same,Potency,[10],inactive
C=C(C)[C@H]1Cc2c(ccc3c2O[C@@H]2COc4cc(OC)c(OC)cc4[C@@H]2C3=O)O1,"cell viability, % of control (lower = more cytotoxic)",[1],45.8%
same,viability (% of control),[2],11.5%
same,Potency,[3],inactive
same,outcome,[4],inactive
same,Potency,[5],2.96 µM (active)
same,Potency,[7],inactive
same,Potency,[8],13 nM (active) and 2.64 µM (active)
same,Potency,[20],0.117 µM (active)
same,Potency,[9],0.135 µM (active)
same,Potency,[19],0.0826 µM (active)
same,Potency,[10],inactive
